Assay results published in PubChem BioAssay (EPA / NIEHS).
Results filed as inconclusive are left out. Active and inactive are the calls of the source. The calls were made as follows, unless noted: active = hit-call score of the fitted dose curve at least 0.9, where 1 is the maximum; inactive = score below 0.9.

Columns and labels:
[1] = TOX21_TR_RXR_BLA_Antagonist_Followup_viability: Viability Assessment in the Tox21 Thyroid Hormone Receptor beta Retinoid X Receptor alpha (RXRa) Antagonism Beta-lactamase (BLA) Follow-Up Assay (AID 2283979; active = hit-call score of the fitted dose curve at least 0.9, where 1 is the maximum)
From the text: GeneBLAzer RXRa-UAS-bla HEK293T assay (RXRa-bla) (ThermoFisherScientific Catalog No. K1697) was run in qHTS 1536 well format as a secondary assay for specificity of response in the TOX21_TR_GH3_LUC_Agonist assay.TOX21_TR_RXR_BLA_Antagonist_Followup_viability is a component of the TOX21_TR_RXR_BLA_Antagonist_Followup assay. This component measures cell viability using the CellTiter-Glo Luciferase-coupled ATP quantitation.The assay component endpoint TOX21_TR_RXR_BLA_Antagonist_Followup_viability was analyzed with bidirectional fitting relation to DMSO as the negative control and baseline of activity. Using a type of viability reporter, loss-of-signal activity can be used to understand changes in viability. […]
Cell Media Required: Growth (90% DMEM/F-12, 10% Fetal Bovine Calf Serum, 100U/ml Penicillin, 100 ug/ml Streptomycin), Assay (10ng/mL sodium selenite, 10 ug/mL humanapo-transferrin, 10 uM ethanolamine, 10 ug/mL insulin, 500 ug/mL bovine serum albumin (BSA))Assay Protocol: RXRa-bla cells were seeded at 2,500/well in 6 uL of the assay medium containing phenol red-free DMEM with 2% charcoal-stripped FBS in 1,536-well black-wall/clear-bottom plates (Greiner Bio-One North America) usinga Multidrop Combi dispenser. […] After 2-h incubation at room temperature, the fluorescence intensity was measured using an Envision plate reader (Perkin Elmer). Data were expressed as the ratio of 460:530 nm.

[2] = CCTE_Harrill_HTTr_Viability_DMEM_12hr: (Pilot) CCTE's 12-hour Cell Viability Assessment for the High-Throughput Transcriptomics (HTTr) Platform, in MCF-7 cells cultured in DMEM + 10% fetal bovine serum, Harrill Lab (AID 2283974)
How it was run: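 MCF-7 cells in DMEM + 10% FBS exposed 12 h to an eight-point dilution series; membrane integrity scored by propidium iodide exclusion with high-content imaging, bidirectional fitting versus DMSO.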

[3] = CCTE_Harrill_HTTr_Viability_DMEM_24hr: (Pilot) CCTE's 24-hour Cell Viability Assessment for the High-Throughput Transcriptomics (HTTr) Platform, in MCF-7 cells cultured in DMEM + 10% fetal bovine serum, Harrill Lab (AID 2283975)
How it was run: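 MCF-7 cells in DMEM with 10% FBS exposed for 24 hours to an eight-point dilution series. Membrane integrity by propidium iodide exclusion with high content imaging; bidirectional fit against DMSO.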

[4] = CCTE_Harrill_HTTr_Viability_PRF_DMEM_6hr: (Pilot) CCTE's 6-hour Cell Viability Assessment for the High-Throughput Transcriptomics (HTTr) Platform, in MCF-7 cells cultured phenol red-free DMEM + 10% charcoal-stripped fetal bovine serum, Harrill Lab (AID 2283976)
How it was run: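 MCF-7 cells in phenol red-free DMEM with 10% charcoal-stripped FBS exposed 6 hours to an eight-point dilution series. Propidium iodide exclusion imaged; curves fitted bidirectionally against DMSO.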

[5] = CCTE_Harrill_HTTr_Viability_PRF_DMEM_12hr: (Pilot) CCTE's 12-hour Cell Viability Assessment for the High-Throughput Transcriptomics (HTTr) Platform, in MCF-7 cells cultured in phenol red-free DMEM + 10% charcoal-stripped fetal bovine serum, Harrill Lab (AID 2283977)
How it was run: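 MCF-7 cells in phenol red-free DMEM with 10% charcoal-stripped FBS exposed 12 hours to an eight-point dilution series. Viability assessed by high-content imaging of propidium iodide exclusion; bidirectional fit versus DMSO.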

[6] = CCTE_Harrill_HTTr_Viability_PRF_DMEM_24hr: (Pilot) CCTE's 24-hour Cell Viability Assessment for the High-Throughput Transcriptomics (HTTr) Platform, in MCF-7 cells cultured in phenol red-free DMEM + 10% charcoal-stripped fetal bovine serum, Harrill Lab (AID 2283980)
From the text: This is a cell-based assay that evaluates cell viability using high content imaging to evaluate membrane integrity using propidium iodide dye exclusion in a 384 well format.One of seven assay components measured from the CCTE_Harrill_HTTr_Viability assay. This was part of a pilot experiment. This is a cell-based assay that evaluates cell viability in MCF-7 cells cultured in phenol red-free DMEM + 10% charcoal-stripped fetal bovine serum. High content imaging is used to evaluate membrane integrity using propidium iodide dye exclusion. Measurements are taken at 24 hours after chemical dosing in 384-well format.The assay component endpoint CCTE_Harrill_HTTr_Viability_PRF_DMEM_24hr was analyzed with bidirectional fitting relation to DMSO as the negative control and baseline of activity. Using a type of viability reporter to understand changes in cytotoxicity, gain-of-signal activity can be used to evaluate membrane integrity using propidium iodide dye exclusion. To generalize the intended target to other relatable targets, this assay endpoint is annotated to cell cycle, where the subfamily is cytotoxicity.
Chemicals were tested in MCF7 cells in an eight point dilution series with a twenty-four hour exposure duration.

[7] = CCTE_Harrill_HTTr_Apoptosis_DMEM_6hr: (Pilot) CCTE's 6-hour Apoptosis Assessment for the High-Throughput Transcriptomics (HTTr) Platform, in MCF-7 cells cultured in DMEM + 10% fetal bovine serum, Harrill Lab (AID 2283981)
How it was run: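 Caspase-3/7 activation read by high content imaging with CellEvent Caspase 3/7 Green in MCF-7 cells (DMEM + 10% FBS), 6 h after dosing; eight-point dilution series. Bidirectional fitting relative to DMSO baseline.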

[8] = CCTE_Harrill_HTTr_Apoptosis_DMEM_12hr: (Pilot) CCTE's 12-hour Apoptosis Assessment for the High-Throughput Transcriptomics (HTTr) Platform, in MCF-7 cells cultured in DMEM + 10% fetal bovine serum, Harrill Lab (AID 2283982)
How it was run: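 MCF-7 cells in DMEM + 10% FBS, exposed 12 h to an eight-point dilution series; caspase-3/7 activation imaged with CellEvent Green. Bidirectional fit versus DMSO.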

[9] = CCTE_Harrill_HTTr_Apoptosis_DMEM_24hr: (Pilot) CCTE's 24-hour Apoptosis Assessment for the High-Throughput Transcriptomics (HTTr) Platform, in MCF-7 cells cultured in DMEM + 10% fetal bovine serum, Harrill Lab (AID 2283983)
How it was run: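 MCF-7 cells in DMEM + 10% FBS, eight-point dilution series, 24 h exposure. Caspase-3/7 activation imaged by high-content imaging with CellEvent Caspase 3/7 Green. Bidirectional curve fitting against DMSO baseline.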

[10] = CCTE_Harrill_HTTr_Apoptosis_PRF_DMEM_6hr: (Pilot) CCTE's 6-hour Apoptosis Assessment for the High-Throughput Transcriptomics (HTTr) Platform, in MCF-7 cells cultured phenol red-free DMEM + 10% charcoal-stripped fetal bovine serum, Harrill Lab (AID 2283984)
How it was run: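 MCF-7 cells in phenol red-free DMEM + 10% charcoal-stripped FBS, eight-point dilution series, 6 h exposure. Caspase-3/7 activation imaged by high-content imaging with CellEvent Caspase 3/7 Green; bidirectional fit versus DMSO baseline.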

Measured: outcome

CN(C)c1ccc(C(=O)c2ccc(N(C)C)cc2)cc1
inactive: [1]

CS(=O)(=O)NC(=O)c1cc(Oc2ccc(C(F)(F)F)cc2Cl)ccc1[N+](=O)[O-]
not listed: [1]
inactive: all other assays above

COC(=O)Nc1nc2ccccc2[nH]1
inactive: [1]
